Laboratory results published in PubChem BioAssay (Tox21).
Inconclusive results are not listed. A call without a number means that no potency is given here. The source made the active and inactive calls. Calls follow the shape of the full dose curve.

These compounds were tested against Acetylcholinesterase (Homo sapiens) (UniProt P22303) (assay: Acetylcholinesterase (AChE) small molecule antagonists: fluorescence cell-based qHTS assay (AID 1347398; also: nearly all actives have a fitted effect of over 50% in size)). Details: SH-SY5Y cells; Potency: AChE activity; outcome: AChE activity; series mostly up to 115 µM.
Chain of Acetylcholinesterase (Homo sapiens) (P22303 whole entry, looked up): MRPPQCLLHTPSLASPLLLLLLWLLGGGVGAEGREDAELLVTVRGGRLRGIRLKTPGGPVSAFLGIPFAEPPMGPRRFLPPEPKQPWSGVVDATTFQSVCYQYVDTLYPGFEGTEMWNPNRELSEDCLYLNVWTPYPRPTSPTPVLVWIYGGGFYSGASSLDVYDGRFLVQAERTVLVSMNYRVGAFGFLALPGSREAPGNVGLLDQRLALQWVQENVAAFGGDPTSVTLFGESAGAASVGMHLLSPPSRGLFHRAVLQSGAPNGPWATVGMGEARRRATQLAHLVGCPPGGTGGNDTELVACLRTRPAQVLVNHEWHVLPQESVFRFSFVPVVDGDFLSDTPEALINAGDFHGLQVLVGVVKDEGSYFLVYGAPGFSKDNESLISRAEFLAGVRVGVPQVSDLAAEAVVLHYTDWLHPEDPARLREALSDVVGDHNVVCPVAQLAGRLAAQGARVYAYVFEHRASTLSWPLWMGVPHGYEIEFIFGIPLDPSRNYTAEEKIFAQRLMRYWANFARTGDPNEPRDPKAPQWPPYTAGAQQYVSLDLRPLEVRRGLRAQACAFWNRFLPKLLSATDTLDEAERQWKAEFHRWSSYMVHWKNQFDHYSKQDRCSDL
Excerpt: National Center for Advancing Translational Sciences [NCATS]
Division of Preclinical Innovation [DPI]
U.S. Environmental Protection Agency [EPA]
National Institutes of Environmental Health Sciences [NIEHS]
National Toxicology Program [NTP]
U.S. Food and Drug Administration [FDA]
Acetylcholinesterase (AChE) is the primary cholinesterase in the body that hydrolyzes a key neurotransmitter, acetylcholine. Inhibition of AChE activity can lead to neurotoxicity. Known inhibitors of AChE include organophosphorous pesticides (OP), chemical warfare agents, drugs, and various phytochemicals.
A homogenous cell-based assay using Amplitetrade mark Fluorimetric Acetylcholinesterase Assay Kit *Green Fluorescence* (AAT Bioquest, Sunnyvale, CA) was used to evaluate the chemicals in the Tox21 10K library that inhibit AChE activity. The assay uses Thiolite Green to quantify the thiocholine produced from the hydrolysis of acetylthiocholine by AChE from the SH-SY5Y cells. AChE can hydrolyze acetylthiocholine to create thiocholine. Thiolite Green is fluorescent when reacting with thiocholine. It has spectral properties similar to those of fluorescein. The fluorescence intensity of Thiolite Green is used to measure AChE activity. Its signal can be easily read by a fluorescence microplate reader at Ex/Em = 490/520 nm.
Tox21 Assay Protocol Summary:
For cell-based AChE assay, 2,000 SH-SY5Y cells in 4 uL/well were dispensed into black, clear-bottom 1536-well plates using a Multidrop Combi (Thermo Scientific) dispenser. The assay plates were incubated overnight at 37 C to allow cells to attach to the wells, followed by the transfer of 23 nL compound or DMSO (vehicle control) by a Pintool station (Wako Automation, CA). The plates were incubated for 30 min at 37 C and 5% CO2, followed by the addition of 4 uL of detection cocktail solution (ThioliteGreen, acetylthiocholine) into each well using Flying Reagent Dispenser (Beckman Coulter, CA) and then following 40 min incubation at room temperature. Fluorescent intensity (Ex/Em = 490/520 nm) was measured using an Envision plate reader (PerkinElmer, MA).
Potency is read from the fitted curve at half-maximal effect.

Question: How did the Potency turn out when `O=S(O)CO` was run?
Answer: inactive

Question: `CC(=O)OCC(=O)Nc1cc(C#N)cc(NC(=O)COC(C)=O)c1Cl` was tested. Which Potency did it give?
Answer: inactive

Question: `CC(NC(CCc1ccccc1)C(=O)O)C(=O)N1C(=O)N(C)CC1C(=O)O` (stereo not given) was tested. Which Potency did it give?
Answer: inactive

Question: Which Potency does the source give for `CCCCC/C=C\C/C=C\CCCCCCCC(=O)NC(C)c1ccccc1` (stereo not given) here?
Answer: inactive

Question: Which Potency does the source give for `N#CCc1cccc(C(F)(F)F)c1` here?
Answer: inactive

Question: `Nc1ccc(C(=O)OCC(O)CO)cc1` (stereo not given) was tested. Which Potency did it give?
Answer: inactive

Question: With `O=C(CC(=O)C(F)(F)F)c1ccccc1` as the compound, how does the Potency read?
Answer: inactive

Question: Which Potency does the source give for `CCOc1ccccc1N` here?
Answer: inactive

Question: Which Potency does the source give for `N=C1N=C(N)c2ccccc21` here?
Answer: inactive

Question: How did the Potency turn out when `CCCn1cc[n+](C)c1C` was run?
Answer: inactive

Question: For `C=C(C)C1CC=C(C)C(O)C1` (stereo not given), which Potency is on record?
Answer: inactive

Question: `COc1cc2nc(N3CCN(C(=O)C4CCCO4)CC3)nc(N)c2cc1OC` (stereo not given) was tested. Which Potency did it give?
Answer: 12.3 µM (active)

Question: `CNCCO` was tested. Which Potency did it give?
Answer: inactive

Question: `CC(C)CC(O)Cc1ccccc1` (stereo not given) was tested. Which Potency did it give?
Answer: inactive

Question: `CCN(CC)CC` was tested. Which Potency did it give?
Answer: inactive

Question: For `CC(C)OC(=O)c1cc2c(OCC(O)CNC(C)(C)C)cccc2[nH]1` (stereo not given), which Potency is on record?
Answer: inactive

Question: How did the Potency turn out when `Nc1ccc(S(=O)(=O)O)c(N)c1` was run?
Answer: inactive

Question: `CC1=CCCC(C)(C)C12CCC(C)O2` (stereo not given) was tested. Which Potency did it give?
Answer: inactive

Question: Which Potency does the source give for `CCOC(=O)c1ccccc1` here?
Answer: inactive

Question: For `O=c1c(O)c(-c2ccc(O)cc2O)oc2cc(O)cc(O)c12`, which Potency is on record?
Answer: inactive

Question: `Cc1ccc2c(Br)cc(Br)c(O)c2n1` was tested. Which Potency did it give?
Answer: inactive

Question: Which Potency does the source give for `Oc1ccc(Cl)cc1C1CCCC1` here?
Answer: inactive

Question: How did the Potency turn out when `CCOC(=O)CC` was run?
Answer: inactive

Question: With `CC[N+](CC)(CC)CCOC(=O)C(C1CCCC1)C1CCCC1` as the compound, how does the Potency read?
Answer: inactive

Question: For `CO[Si](CCC1CCC2OC2C1)(OC)OC` (stereo not given), which Potency is on record?
Answer: inactive

Question: With `CCCN1C[C@H](CSC)C[C@@H]2c3cccc4[nH]cc(c34)C[C@H]21` as the compound, how does the Potency read?
Answer: 12.3 µM (active)

Question: `NC(=S)N/N=C/c1cccnc1` was tested. Which Potency did it give?
Answer: inactive

Question: `Cc1ccc(N)nc1` was tested. Which Potency did it give?
Answer: inactive

Question: `CCCCCN(CCCCC)C(=O)C(CCC(=O)O)NC(=O)c1ccc(Cl)c(Cl)c1` (stereo not given) was tested. Which Potency did it give?
Answer: inactive

Question: How did the Potency turn out when `CC1(c2ccccc2)OC(C(=O)O)=CC1=O` (stereo not given) was run?
Answer: inactive

Question: `CC(C)=CCCC(C)C=O` (stereo not given) was tested. Which Potency did it give?
Answer: inactive

Question: `Nc1c(NC/C=C\COc2cc(CN3CCCCC3)ccn2)c(=O)c1=O` was tested. Which activity change, negative = inhibition did it give?
Answer: -23% [at 23.8 µM] (inactive)

Question: For `Nc1nc(N)nc(-c2cc(Cl)ccc2Cl)n1`, which Potency is on record?
Answer: inactive

Question: Which Potency does the source give for `CC(C)c1ccc(C#N)cc1` here?
Answer: inactive

Question: For `OC1CCCCC1c1ccccc1` (stereo not given), which Potency is on record?
Answer: inactive

Question: For `CCCCCCCCCCCBr`, which Potency is on record?
Answer: inactive

Question: With `NC(=O)c1ccccc1` as the compound, how does the Potency read?
Answer: inactive

Question: Which Potency does the source give for `CC(=O)OCC1=C(C(=O)O)N2C(=O)[C@@H](NC(=O)Cc3cccs3)[C@H]2SC1` here?
Answer: inactive

Question: How did the Potency turn out when `CC(=O)Oc1ccc(C(c2ccc(OC(C)=O)cc2)c2ccccn2)cc1` was run?
Answer: inactive

Question: Which Potency does the source give for `CCN1/C(=C/C=C/c2sc3ccccc3[n+]2CC)Sc2ccccc21` here?
Answer: 6.74 µM (active)
